Experimental data: ChEMBL document CHEMBL4808148, “HDAC6 screening dataset using tau-based substrate in an enzymatic assay yields selective inhibitors and activators” (2021)
In all, about 5,600 compounds went through this assay and about 390 (7%) showed an effect of 50% or more. The full list was thinned out, with strong results kept by preference.

Target: T1, Protein deacetylase HDAC6 (Homo sapiens) (UniProt Q9UBN7)
T1 sequence (whole entry): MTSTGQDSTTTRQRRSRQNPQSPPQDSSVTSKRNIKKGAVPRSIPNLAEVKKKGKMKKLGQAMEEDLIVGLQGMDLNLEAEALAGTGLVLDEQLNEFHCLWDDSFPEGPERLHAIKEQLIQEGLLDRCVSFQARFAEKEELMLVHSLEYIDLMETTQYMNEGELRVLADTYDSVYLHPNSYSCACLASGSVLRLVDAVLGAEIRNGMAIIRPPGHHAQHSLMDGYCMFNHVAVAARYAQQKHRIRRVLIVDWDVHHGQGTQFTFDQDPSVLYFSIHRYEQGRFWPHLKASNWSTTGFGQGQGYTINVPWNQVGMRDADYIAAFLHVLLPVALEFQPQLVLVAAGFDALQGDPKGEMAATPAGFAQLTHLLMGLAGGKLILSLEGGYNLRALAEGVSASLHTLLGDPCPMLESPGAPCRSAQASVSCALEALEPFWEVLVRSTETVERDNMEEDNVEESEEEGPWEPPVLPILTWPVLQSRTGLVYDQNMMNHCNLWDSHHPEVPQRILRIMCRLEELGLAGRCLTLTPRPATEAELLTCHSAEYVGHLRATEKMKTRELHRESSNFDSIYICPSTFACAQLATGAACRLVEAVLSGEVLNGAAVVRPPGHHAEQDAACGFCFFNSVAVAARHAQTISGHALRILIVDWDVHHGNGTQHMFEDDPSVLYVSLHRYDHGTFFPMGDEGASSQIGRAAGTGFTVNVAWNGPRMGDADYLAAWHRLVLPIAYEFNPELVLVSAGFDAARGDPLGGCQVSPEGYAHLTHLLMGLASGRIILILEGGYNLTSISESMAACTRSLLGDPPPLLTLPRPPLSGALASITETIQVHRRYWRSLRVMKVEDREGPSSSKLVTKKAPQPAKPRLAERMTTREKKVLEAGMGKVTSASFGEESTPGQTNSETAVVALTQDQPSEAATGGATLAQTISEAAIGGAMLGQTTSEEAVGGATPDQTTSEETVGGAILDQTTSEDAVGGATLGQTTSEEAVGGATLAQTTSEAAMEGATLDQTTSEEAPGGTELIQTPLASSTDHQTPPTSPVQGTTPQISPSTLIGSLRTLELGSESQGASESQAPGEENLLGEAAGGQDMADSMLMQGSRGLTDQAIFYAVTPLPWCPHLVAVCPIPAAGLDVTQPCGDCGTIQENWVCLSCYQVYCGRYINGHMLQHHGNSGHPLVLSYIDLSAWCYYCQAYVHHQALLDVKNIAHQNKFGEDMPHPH
Conditions: at 10 µM

SMILES | inhibition [%]
CN1CCN(c2ccc(-c3cccc(CN4CCOCC4)c3)cc2NC(=O)c2c[nH]c(=O)cc2C(F)(F)F)CC1 | 19.4
CC(C(=O)O)c1ccc(N2Cc3ccccc3C2=O)cc1 (stereo not drawn) | 94.7
NCCCCCC(O)(P(=O)(O)O)P(=O)(O)O | 0.9
O=C(NCC1(N2CCN(c3ccccc3)CC2)CCOCC1)c1cccnc1Sc1ccccc1 | 8.43
Cc1coc2c1C(=O)C(=O)c1c-2ccc2c(C)cccc12 | 93.9
C[C@H]1CC[C@H](n2c3cnccc3c3cnc(Nc4ccc5c(n4)CCN(C(=O)CO)C5)nc32)CC1 | -9.6
O=C(/C=C/c1ccc2c(c1)OCO2)N1CCCCC1 | 97.2
COc1ccc([C@@H]2Sc3ccccc3N(CCN(C)C)C(=O)[C@@H]2OC(C)=O)cc1 | 10.1
Nc1ncnc2c1ncn2[C@@H]1O[C@H](CO)C[C@H]1O | -9.63
O=C1NC(=O)c2cc(Nc3ccc(F)cc3)c(Nc3ccc(F)cc3)cc21 | 41.3
c1cn2cc(-c3ccc4cn[nH]c4c3)nc(Nc3ccc(N4CCOCC4)cc3)c2n1 | 20.2
COc1ccccc1N1CCN(CCCCN2C(=O)c3ccccc3C2=O)CC1 | 0.28
O=C1c2c(O)cccc2Cc2cccc(O)c21 | 3.84
CCCc1c(OCC(O)COc2ccc3c(=O)cc(C(=O)O)oc3c2CCC)ccc(C(C)=O)c1O (stereo not drawn) | 22.7
CC1=C(C(=O)Nc2cc3cn[nH]c3cc2F)C(c2ccc(C(F)(F)F)cc2)CC(=O)N1 (stereo not drawn) | 24.4
CN[C@@H]1[C@H](OC2[C@H](O[C@H]3[C@H](O)[C@@H](O)[C@H](N=C(N)N)[C@@H](O)[C@@H]3N=C(N)N)O[C@@H](C)[C@]2(O)C=O)O[C@@H](CO)[C@H](O)[C@H]1O (stereo partly drawn) | 17.6
COc1cc(C(=O)NS(=O)(=O)c2ccccc2C)ccc1Cc1cn(C)c2ccc(NC(=O)OC3CCCC3)cc12 | 73.7
OCCOCCN1CCN(C(c2ccccc2)c2ccc(Cl)cc2)CC1 (stereo not drawn) | 89.5
CC(C)(Sc1ccc(CCN(CCCCC2CCCCC2)C(=O)NC2CCCCC2)cc1)C(=O)O | 10.4
Cc1ccc(-c2ncc[nH]2)cc1NC(=O)c1ccc(OCc2ccccn2)cc1 | 21.3
Cc1ccc(C(=O)Cn2c3c(sc2=N)CCCC3)cc1 | 102
CN(C)CCC=C1c2ccccc2C=Cc2ccccc21 | 63.9
CCOC1O[C@H]([C@@H](COCc2ccccc2)OCc2ccccc2)[C@H](OCc2ccccc2)[C@H]1O (stereo partly drawn) | 29.1
CCC(C)(CN(C)C)OC(=O)c1ccccc1 (stereo not drawn) | 12.2
CCNCCCNCCCCNCCCNCC | 4.88
CCc1cccc(CC)c1NC(=O)N1Cc2[nH]nc(NC(=O)c3ccc(N4CCN(C)CC4)cc3)c2C1 | 7.27
Nc1nccc2c1ncn2[C@@H]1O[C@H](CO)C(O)C1O (stereo partly drawn) | 11

SMILES | inhibition [%]
COc1cc(Nc2nc3ccccc3nc2NS(=O)(=O)c2ccc(NC(=O)c3ccc(C)c(OC)c3)cc2)cc(OC)c1 | 17.4
O=C(OCC(O)CO)c1ccccc1Nc1ccnc2cc(Cl)ccc12 (stereo not drawn) | 94.8
CC(=O)SCC(Cc1ccccc1)C(=O)NCC(=O)OCc1ccccc1 (stereo not drawn) | 3.61
Oc1cc(O)cc(O)c1 | 18.2
O=C(O)Cc1sc(-c2ccccc2)nc1-c1ccc(Cl)cc1 | -4.01
CCCCc1nc(Cl)c(C(=O)O)n1Cc1ccc(-c2ccccc2-c2nn[nH]n2)cc1 | 6.5
COc1ccccc1N1CCN(CCCCNC(=O)c2ccc(-c3ccc(C(C)=O)cc3)cc2)CC1 | 1.38
COc1cc(N2CCC(O)CC2)ccc1Nc1cc(Nc2ccccc2S(=O)(=O)C(C)C)c2cc[nH]c2n1 | 12.8
C[C@@H]1C(=O)O[C@H]2[C@H](O)C34C5C[C@@H](C(C)(C)C)[C@]36[C@@H](OC(=O)[C@@H]6O)O[C@@]4(C(=O)O5)[C@@]12O (stereo partly drawn) | 21
CC(C)C[C@H](NC(=O)[C@H](CCc1ccccc1)NC(=O)CN1CCOCC1)C(=O)N[C@@H](Cc1ccccc1)C(=O)N[C@@H](CC(C)C)C(=O)[C@@]1(C)CO1 | 0.65
COc1ccc(C(=O)c2ccccc2O)c(O)c1 | 8.93
COC(=O)CC1CC(c2ccc(O)cc2)=NO1 (stereo not drawn) | 96.7
NC(=O)[C@H]1CCS[C@@H]2C[C@]3(CCCN3C(=O)Cc3ccc(NC(=O)COc4ccc(Cl)cc4Cl)cc3)C(=O)N12 | 3.16
CN(C)CCOc1cc(-c2cn[nH]c2)ccc1NC(=O)C1COc2ccccc2O1 (stereo not drawn) | 55.4
CCOC(=O)C1=C(C)NC(c2ccccc2)=C(C(=O)OCc2ccc([N+](=O)[O-])cc2)C1C#Cc1ccccc1 (stereo not drawn) | -2.41
CCCCN1CCCC1CNC(=O)c1cc(C#N)c2ccccc2c1OC (stereo not drawn) | 6.77
O=C(O)c1ccc(NC(=O)[C@H](Cc2ccc(O)cc2)NC(=O)c2ccccc2)cc1 | 10.6
CC(C)(O)CNc1nc(Nc2ccnc(C(F)(F)F)c2)nc(-c2cccc(C(F)(F)F)n2)n1 | 36.2
CCC(CC)(CC(=O)Nc1cccc(/C=C/c2nc(C3CCC3)cs2)c1)C(=O)O | 87.3
CCCC(=O)Nc1cccc(NC(=O)c2ccccc2Br)c1 | 21
CCOc1cc2ncc(C#N)c(Nc3ccc(OCc4cccc(F)c4)c(Cl)c3)c2cc1NC(=O)/C=C/CN(C)C | -4.4
CC(C)[C@H](C(=O)Nc1ccc(C(=O)NO)cc1)c1ccccc1 | 101
COc1c(OCCCN2CCOCC2)ccc2c1N=C(NC(=O)c1cnc(N)nc1)N1CCN=C21 | 8.29
COc1ccc(/C=C\CCCCOc2ccc(C(=O)c3cccc(C(=O)O)c3)cc2CCC(=O)O)cc1 | -0.99
O=C(O)C[C@H]1CC[C@H](c2ccc(NC(=O)c3nnc(Nc4ccc(F)c(F)c4)o3)cc2)CC1 | 35.2
c1ccc2cc(C3=NCCN3)ncc2c1 | 3.66
